Source: PubChem (National Center for Advancing Translational Sciences (NCATS))
Compounds with a hit are over-represented: about 11% of the library has one in this group of screens.
HP1b binding inh – HTS for Inhibitors of HP1-beta Chromodomain Interactions with Methylated Histone Tails | AID 540317, 2011 | hit rate 0.56% among 390,000 | Chromobox protein homolog 1 (Homo sapiens), P83916 | Potency, µM (doses to about 114 µM), for inactives: top-dose activity change, negative = inhibition, hits mostly inhibitors | AlphaScreen HP1-beta / biotin-H3K9me3 peptide binding; further: nearly all actives have a fitted effect of over 70% in size
Target sequence (P83916 whole entry, looked up): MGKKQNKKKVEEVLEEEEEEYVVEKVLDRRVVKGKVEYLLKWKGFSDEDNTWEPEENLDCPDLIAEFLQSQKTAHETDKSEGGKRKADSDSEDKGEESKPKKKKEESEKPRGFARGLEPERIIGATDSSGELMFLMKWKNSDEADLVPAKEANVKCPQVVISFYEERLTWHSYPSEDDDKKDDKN
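Compound inhibition of the preformed complex between 50 nM HP1-beta and 50 nM biotinylated H3K9me3 peptide was read by AlphaScreen. Buffer was PBS pH 7.4 with 0.01% Tween-20. Incubations ran 30 min at room temperature, with 10 ug/mL donor/acceptor beads.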
VDR inh – Inhibitors of the vitamin D receptor (VDR): qHTS; hit rate 0.93% among 400,000; VDR-SRC2-3 peptide fluorescence polarization, 2 h; AID 504847, 2011; Potency, µM, for inactives: max response, negative = inhibition, most hits filed as inhibitors; Vitamin D3 receptor (Homo sapiens), P11473; further: on the % scale 0 is the no-effect control and ±100 the full control effect
Target sequence (P11473 whole entry, looked up): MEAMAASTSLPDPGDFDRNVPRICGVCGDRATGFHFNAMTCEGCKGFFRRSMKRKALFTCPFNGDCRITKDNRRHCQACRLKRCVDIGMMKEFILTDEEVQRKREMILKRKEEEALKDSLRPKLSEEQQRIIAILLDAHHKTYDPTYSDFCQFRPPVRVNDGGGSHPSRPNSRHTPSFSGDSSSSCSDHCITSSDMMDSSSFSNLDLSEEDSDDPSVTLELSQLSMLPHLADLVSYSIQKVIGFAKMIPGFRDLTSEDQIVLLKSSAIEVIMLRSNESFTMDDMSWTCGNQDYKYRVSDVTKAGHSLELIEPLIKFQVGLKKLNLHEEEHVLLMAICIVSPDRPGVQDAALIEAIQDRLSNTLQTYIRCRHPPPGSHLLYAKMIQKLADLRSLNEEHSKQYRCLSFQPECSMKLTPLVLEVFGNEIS
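Two reagent solutions held at 4 deg C in the dark were dispensed, compounds pinned at 23 nl, and the mixture incubated 2 h at room temperature. Read-out: fluorescence polarization of VDR–SRC2-3 peptide binding.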
G9a inh – qHTS Assay for Inhibitors of Histone Lysine Methyltransferase G9a. Histone-lysine N-methyltransferase EHMT2 (Homo sapiens), Q96KQ7. G9a H3K9 monomethylation, AlphaScreen, 2 h. Potency, µM (top dose mostly 102 µM), for the others: at the highest dose activity, negative = inhibition, most hits filed as inhibitors. hit rate 8.8% among 350,000; further: on the % scale 0 is the no-effect control and ±100 the full control effect; nearly all actives have a fitted effect of over 75% in size
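Step 1: enzyme (final 20 nM) with compound, 15 min RT. Step 2: substrate peptide 500 nM and SAM 20 uM, 2 h RT. Step 3: anti-H3K9me1 antibody and AlphaScreen beads, 10 min, then plate read.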
PLK1 PBD block – qHTS for Inhibitors of PLK1-PDB (polo-like kinase 1 - polo-box domain): Primary Screen | Serine/threonine-protein kinase PLK1 (Homo sapiens), P53350 | Plk1 PBD binding of FITC phosphopeptide, fluorescence polarization | Potency, µM, without a hit: max response, negative = inhibition, usual class: inhibitors | hit rate 2.8% among 360,000 | AID 720504, 2013; further: series mostly up to about 57 µM; on the % scale 0 is the no-effect control and ±100 the full control effect; nearly all actives have a fitted effect of over 65% in size
BAZ2B block – qHTS Assay for Inhibitors of BAZ2B | AID 504333, 2011 | hit rate 4.4% among 360,000 | Potency, µM (highest dose often 114 µM), without a hit: top-dose activity change, negative = inhibition, actives largely listed as inhibitors | Bromodomain adjacent to zinc finger domain protein 2B (Homo sapiens), Q9UIF8 | AlphaScreen BAZ2B-H3K14Ac peptide displacement; further: on the % scale 0 is the no-effect control and ±100 the full control effect; nearly all actives have a fitted effect of over 60% in size
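AlphaScreen luminescence quantifies BAZ2B engagement of H3K14Ac peptide; the protein and biotinylated peptide are both at 50 nM final, buffer PBS pH 7.4 with 0.01% Tween-20, all steps at room temperature.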
JMJD2A Tudor inh – qHTS Assay for Inhibitors of JMJD2A-Tudor Domain; Lysine-specific demethylase 4A (Homo sapiens), O75164; AlphaScreen JMJD2A-Tudor / H3K4me3 peptide binding; Potency, µM (doses to about 114 µM), inactives show at the highest dose activity change, negative = inhibition, most hits filed as inhibitors; hit rate 4.4% among 390,000; AID 504339, 2011; further: on the % scale 0 is the no-effect control and ±100 the full control effect; nearly all actives have a fitted effect of over 50% in size
Numbers without * were called inactive; u = inconclusive; x = no result shown; [ ] = another dose, or the depositor's remark. The call rests on the fitted dose curve; in most records, active means well fitted curve in the direction sought with a large enough effect; inconclusive means small, poorly fitted or top-dose-only effect, or another doubt; inactive means no such curve, though single readings can be large; an effect the other way counts as inactive or inconclusive. Potency means the concentration at half of the fitted maximal effect.

SMILES	HP1b binding inh	VDR inh	G9a inh	PLK1 PBD block	BAZ2B block	JMJD2A Tudor inh
COc1cccc(CN2CCNC(=O)C2CC(=O)NCC2CCOCC2)c1 (stereo not drawn)	40%	10%	50µM*	-10%	0%	-12%
Cc1nc(-n2nc(C)c(CCC(C)C)c2C)sc1C(=O)Nc1cccc(Cl)c1C	31%	-12%	14µM*	x	u	-10%
COCCNC(=S)Nc1ccc2nc(N3CCOCC3)cc(C)c2c1	68%	-5%	-1%	-23%	-1%	-7%
COc1ccc(-n2c(SCC(=O)Nc3ccc(C(=O)O)cc3)nnc2-c2ccccc2)cc1OC	47%	-4%	u	-12%	56µM*	-18%
O=C1CCc2cc(S(=O)(=O)Nc3ccc(Cl)c(Cl)c3)ccc2N1	x	x	x	x	x	-13%
Cc1ccc(/C=C2\SC(N3CCCCC3)=NC2=O)cc1	-18%	u	15%	24µM*	2%	u
Cc1ccc(S(=O)(=O)NNC(=O)c2ccncc2)cc1[N+](=O)[O-]	21%	-17%	50µM*	-14%	-30%	4µM*
COc1cc(C(=S)N2CCOCC2)ccc1OC(=O)c1ccccc1[N+](=O)[O-]	-13%	10%	x	-23%	-12%	u
CCc1ccc(NC(=O)c2sc3nc4n(c(=O)c3c2C)CCC4)cc1	21%[57 µM]	10%	80%	-1%	-17%	-16%
CCCCCOc1ccc(N2C(=O)CC(N(O)c3ccccc3)C2=O)cc1 (stereo not drawn)	18%	6%	50µM*	-4%	-2%	-19%
NC(=O)CC[C@@H]1NC(=O)[C@@H]2CCCN2C(=O)c2cc([N+](=O)[O-])cc(I)c2NCCCC[C@@H](C(=O)NC(CC(=O)O)C(N)=O)NC1=O (stereo partly drawn)	42%	-5%	56µM*	-5%	-25%	-22%
COc1ccc(NC(=O)CN(C)C(C)C(=O)N2CCCCC2)cc1 (stereo not drawn)	-50%	16%	u	2%	22µM*	0.89µM*
Cn1c(=O)[nH]c(=O)c2[nH]c(N(Cc3ccccc3)Cc3ccccc3)nc21	-20%	12%	50µM*	-2%	u	u
Fc1ccccc1N=C1NN=C(c2ccccc2)CS1	-1%	-25%	u	-8%	-39%	-29%
Cc1nc(/C=[N+](\[O-])C(C)(C)/C=N/O)n(O)c1C	24%	19%	u	-1%	50µM*	7.9µM*
CC1CCC(C(C)C)C(OC(=O)C[n+]2cccc(C(N)=O)c2)C1 (stereo not drawn)	-3%	u	7%[59 µM]	2.4µM*	-3%	u
Cc1noc(C)c1COc1cccc(C(=O)Nc2ccccc2N2CCOCC2)c1	27%	u	-6%[59 µM]	-4%	-3%	-4%
CCc1ccc(NC(=O)CC2C(=O)N(c3cccc(C)c3)C(=O)N2Cc2ccco2)cc1 (stereo not drawn)	51%	4%	u	x	-24%	-25%
COc1ccc(NC(=O)c2oc3ccccc3c2NC(=O)Cc2coc3ccc(C)cc23)cc1	9%	-1%	1%[59 µM]	x	-1%	-20%
C=CCn1c(SCC(=O)NC2CCCC2)nc2scc(-c3ccco3)c2c1=O	12%	-17%	u	-29%	u	-36%
COC(=O)c1ccccc1Nc1ccccc1	169%	-10%	75%[59 µM]	2%	172%	131%
Cc1csc(=Nc2ccccc2)n1CCCN1CCCC1=O	-3%	14%	u	-14%	u	-33%
CCCC(=O)Nc1nc(C)c(-c2csc(Nc3ccccc3C)n2)s1	-3%	13%	11µM*	u	u	u
COc1ccc(OC)c(NC(=O)COC(=O)CCC2CCCC2)c1	72%	u	-4%[2.33 µM]	-3%	-1%	9%
Cc1ccc(C(=O)NC(=S)NNS(=O)(=O)c2ccc(C)cc2)cc1	4%	-17%	7%[59 µM]	-27%	-9%	-33%
SMILES	HP1b binding inh	VDR inh	G9a inh	PLK1 PBD block	BAZ2B block	JMJD2A Tudor inh
c1ccc(CN2CCC(N3CCC(N4CCCCCC4)CC3)CC2)cc1	-11%	-4%	45µM*	-2%	u	1.4µM*
CCOc1ccc(S(=O)(=O)Nc2ccc3c(c2)CCCN3S(=O)(=O)c2ccc(C)cc2)cc1	-4%	4%	u	x	56µM*	-12%
CCn1c(-c2ccc(F)cc2)n[nH]c1=S	25%	2%	u	-13%	10%	5µM*
Cc1c(Cc2ccc3c(c2)OCO3)sc(NC(=O)c2ccc3ccccc3c2)c1C(N)=O	-2%	-19%	6.3µM*	13µM*	-6%	-9%
Nc1[nH]n(-c2ccccc2)c(=O)c1N=Nc1ccc2ncsc2c1	-29%	u	x	27µM*	u	-21%[11.4 µM]
COc1cccc(/C(O)=C2/C(=O)C(=O)N(CCN3CCOCC3)C2c2cccs2)c1 (stereo not drawn)	14%	-11%	45µM*	-14%	-4%	u
Clc1ccc(C=NN2CCCCCC2)cc1Cl	17%	-9%	x	4%	x	u
COCCCNC(=O)N1[C@H](c2cccs2)[C@@H](C)C(=O)[C@@H](C)[C@@H]1c1cccs1	42%	4%	0%[59 µM]	x	0%	-8%
Cc1ccc(N2CCn3c2nc2c3c(=O)n(C/C=C/c3ccccc3)c(=O)n2C)cc1C	-19%	6%	u	x	u	u
CC(C)c1ncc([N+](=O)[O-])n1C	x	1%	-7%[12.7 µM]	x	x	x
O=[N+]([O-])c1cccc(S(=O)(=O)Nc2cccc(-c3ccc(N4CCCC4)nn3)c2)c1	9%	-13%	-5%[0.501 µM]	-11%	-6%	-33%
Cc1ccc(CN2CCC(N3CC(C)OC(C)C3)CC2)cc1 (stereo not drawn)	u	5%	13µM*	1%	56µM*	22µM*
Nc1[nH]n(-c2ccccc2)c(=O)c1N=Nc1ccccc1	u	8%	4.5µM*	-8%	7.9µM*	13µM*
COC(=O)c1c(NC(=O)c2ccc(S(=O)(=O)N3CCCCC3)cc2)sc2c1CCN(C)C2	34%	13%	u	x	4%	-4%
O=C(/C=C/c1ccccc1[N+](=O)[O-])N1CCN(c2ccccc2F)CC1	14%	18%	56µM*	-2%	u	-30%
CC(C)C[C@@H](CNCC(=O)[C@H](CC(C)C)NC(=O)c1[nH]cnc1C(=O)N[C@H](CN)CC(C)C)NC(=O)c1nc[nH]c1C(=O)N[C@@H](CC(=O)O)C(=O)O	38%	u	x	-13%	x	79µM*
CCN(CC)c1ccc(-c2n[nH]c(=S)n2-c2ccccc2)cc1	-3%	-10%	1.4µM*	-11%	-38%	20µM*
